Screens as filed in PubChem BioAssay.
A selection: hits, their analogues and other compounds. The true share with any hit is near 21%.
Shiga inhibitor: A qHTS for Small Molecule Inhibitors of Shiga Toxin | Vero cells, Shiga toxin protein synthesis inhibition reporter | inhibition, % at 38.7 µM | 290,000 compounds, 9.2% hits | AID 2315, 2010; in the data active = inhibition mostly above about 28%, no sharp cut-off; inactive = mostly below about 43%; note: 0% is about no effect
SARS PLP yeast: qHTS of Yeast-based Assay for SARS-CoV PLP; AID 485353, 2010; 330,000 compounds, 0.19% hits; Potency, µM (titrated, usually from 32.9 µM), inactives show at the top dose activity, positive = growth rescue, usual class: activators; S. cerevisiae expressing SARS-CoV PLpro, growth rescue; note: potency is the fitted concentration of half-maximal effect; 0% is about no effect; nearly all actives have a fitted effect of over 55% in size
Pf growth 48h: Primary qHTS for delayed death inhibitors of the malarial parasite plastid, 48 hour incubation. P. falciparum luciferase growth in erythrocytes, 48 h. Potency, µM (doses to about 28.7 µM), for inactives: at the top dose activity change, negative = inhibition, usual class: inhibitors. 310,000 compounds, 5.9% hits; active = well fitted inhibition curve with a large enough effect; inconclusive = small, poorly fitted or top-dose-only effect, or another doubt; inactive = no such curve, though single readings can be large or run the other way; note: potency is the fitted concentration of half-maximal effect; % is set by controls: 0 for no effect and ±100 for the full control effect
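Luciferase-expressing parasites in RBCs, 2% Hct / 0.1% parasitemia final; RPMI 1640 + 0.5% Albumax; 37 C, 5% CO2, one generation; luminescence read-out, lower signal = inhibition.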
Cycloheximide cs: Cycloheximide Counterscreen for Small Molecule Inhibitors of Shiga Toxin | cell reporter, cycloheximide protein synthesis inhibition counterscreen | max response, % | 300,000 compounds, 12% hits | AID 2314, 2010; in the data active = max response mostly above about 13%, no sharp cut-off; inactive = mostly below about 14%; note: read at 38.3 µM for the half of the compounds with a filed dose; 0% is about no effect
Pf growth 96h: Primary qHTS for delayed death inhibitors of the malarial parasite plastid, 96 hour incubation. P. falciparum luciferase reporter growth, 96 h. Potency, µM (series often up to 28.7 µM), for the others: at the top dose activity change, negative = inhibition, hits mostly inhibitors. 320,000 compounds, 6.9% hits. AID 504834, 2011; active = well fitted inhibition curve with a large enough effect; inconclusive = small, poorly fitted or top-dose-only effect, or another doubt; inactive = no such curve, though single readings can be large or run the other way; note: potency is the fitted concentration of half-maximal effect; % is set by controls: 0 for no effect and ±100 for the full control effect
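Luminescence readout: decreased luciferase signal marks inhibited growth of reporter-expressing P. falciparum in infected red cells (2% hematocrit, 0.05% parasitemia final), exposed to compound two generations (96 h, 37 C, 5% CO2).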
NS1 function inh: qHTS Assay for Inhibitors of Influenza NS1 Protein Function; 270,000 compounds, 0.4% hits; AID 2326, 2010; Potency, µM (highest dose often 46.1 µM), inactives show at the highest dose activity, positive = more growth; note: potency is the fitted concentration of half-maximal effect; actives are rising curves; nearly all actives have a fitted effect of over 50% in size
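Compounds were scored for reversing the slow growth caused by influenza A NS1 in S. cerevisiae, measured by optical density at 600 nm. Assay medium contained 2% galactose at pH 6.0; NS1-free yeast of the same strain were the positive control.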
Starred values were filed as active, the others as inactive; ? = inconclusive; / = no result shown; [ ] = dose if it differs, or a comment. Unless noted, calls come from the whole dose curve.

SMILES | Shiga inhibitor | SARS PLP yeast | Pf growth 48h | Cycloheximide cs | Pf growth 96h | NS1 function inh
CCOc1ccc(N(CC(=O)N2CCN(c3ccccc3OC)CC2)S(=O)(=O)c2ccc(C)cc2)cc1 | -6 | -4% | ? | -3 | 12µM* | 15%
Cc1cccc(C)c1NC(=S)N(Cc1ccccc1)Cc1cccnc1 | -6 | 7% | ? | -11 | -19% | /
CCOc1ccc(N2C(=O)Cc3ccccc3C2=O)cc1 | -12 | -5% | -5% | -2 | 1% | ?
C/C=C(\C)C(=O)NNC(=O)c1sc(-c2ccccc2)nc1C | -6 | 0% | 110% | -3 | 0% | -3%
Cc1nnc(SCC(=O)c2ccccc2)n1Cc1ccccc1 | -11 | -21% | -6% | -9 | -25% | 7%
COc1ccc(-c2nc3c(c(=O)c4ccccc4n3C)c(=O)n2Cc2ccccc2)cc1 | -4 | -17% | -20% | -1 | 2.9µM* | 12%
COC(=O)c1[nH]c2cc(OC)ccc2c1NC(=O)CN1CCC(C(N)=O)CC1 | 26 | 25% | 6% | -5 | -12% | 2%
COc1ccc(NC(=O)c2ccccc2-c2ccccc2C(=O)O)cc1 | -5 | 4% | / | -1 | 7% | 0%
Cc1ccc(NC(=O)c2ccsc2)cc1NS(C)(=O)=O | -1 | -1% | -15% | 7 | -20% | -5%
COc1ccc(C(C(=O)NC2CCCCC2)N(C(=O)c2snc(C(N)=O)c2N)c2ccc(OC)cc2OC)cc1 (stereo not given) | -4 | -1% | ? | -4 | 27% | -14%
COC(=O)C1=C[C@@H](C(=O)OC)[C@@H]2C3=C(C(=O)[C@@]2(C)NC(=O)c2ccccc2)[C@H](C)[C@@H]2C(=O)N(Cc4ccccc4)C(=O)[C@@H]2[C@@H]3C1 | 2 | / | / | 0 | / | /
c1ccc(-c2noc(-c3ccc4c(c3)OCO4)n2)cc1 | 109* | 0% | 130% | 64* | 34% | 2%
O=c1c2ccc([N+](=O)[O-])cc2ncn1CCOc1ccccc1 | 54* | -1% | ? | 20* | ? | 3%
O=C(NC1CCCCCC1)C1CCN(S(=O)(=O)c2c(Cl)cccc2Cl)CC1 | / | 7% | ? | / | -28% | /
CSc1ccc(CCNC(=O)CCc2nnc3ccc(N4CCC5(CC4)OCCO5)nn23)cc1 | -7 | -7% | ? | 10 | 43% | ?
O=C(CSc1nc2cc([N+](=O)[O-])ccc2n1-c1ccc(F)cc1)NC1CCS(=O)(=O)C1 (stereo not given) | -9 | -15% | -22% | -2 | ? | -30%
Cc1nc(Nc2ccccc2C(F)(F)F)sc1C(=O)N(C)C | 45* | -2% | 36% | 26* | 59% | /
Cc1cnc(NC(=O)c2cc3c(C)nn(Cc4ccccc4Cl)c3s2)s1 | -1 | -8% | 7.4µM* | 17 | 13µM* | 7%
COC(=O)c1ccc(NC(=O)c2cccc(N3C(=O)C4C5C=CC(C6CC56)C4C3=O)c2)cc1 (stereo not given) | 64* | 0% | 20% | 33* | ? | -48%
COc1ccc(-c2nc(-c3ccccc3)nc(N3CCN(C)CC3)c2C#N)cc1 | -9 | 8% | ? | -1 | 13µM* | 1%
CC(C)OP(=O)(c1ccc(N(C)C)cc1)C(Nc1ccccc1)c1cccnc1 (stereo not given) | -9 | 19% | ? | -2 | 0% | -6%
CCCCN(C)C(=O)C1CCN(Cc2cccc(OCc3ccccc3)c2)CC1 | -14 | -6% | 62% | -4 | 1% | 11%
CC(=O)N1CCc2cc(S(=O)(=O)CCC(=O)N3CCN(c4ccccc4F)CC3)ccc21 | -1 | -1% | ? | 5 | ? | -10%
CCOC(=O)N1CCC(NC(=O)c2cc3ccccn3n2)CC1 | -11 | -4% | / | -6 | 13% | -1%
COc1cc(NC(=O)/C=C/c2ccccc2[N+](=O)[O-])cc(OC)c1 | 19 | 3% | 48% | 15* | -7% | -2%
SMILES | Shiga inhibitor | SARS PLP yeast | Pf growth 48h | Cycloheximide cs | Pf growth 96h | NS1 function inh
CCCN(CCC)S(=O)(=O)c1ccc(NC(=O)C2CCCO2)cc1 (stereo not given) | 0 | 6% | ? | -3 | 9.3µM* | 6%
OC(CNCC1CCCO1)Cn1c2ccc(Cl)cc2c2cc(Cl)ccc21 (stereo not given) | -10 | -12% | 0.37µM* | 6 | 29% | -125%
Cc1ccc(C(=O)NCC(=O)N(C)Cc2ccc(Cl)cc2Cl)s1 | / | -2% | ? | / | ? | /
CS(=O)(=O)c1ccc([C@@H](O)[C@@H](CF)NC(=O)C(Cl)Cl)cc1 | / | / | 12µM* | / | 3.3µM* | /
CCOc1ccc(S(=O)(=O)N2CCC(C(=O)OC(C)C(=O)N(C)C3CCCCC3)CC2)cc1 (stereo not given) | -13 | 24% | ? | -4 | ? | -5%
Cc1cc(NC(=O)CCC(=O)N(CC(=O)NC2CCCC2)c2ccc(Cl)c(Cl)c2)no1 | -7 | 1% | ? | -5 | 43% | 2%
CC(NC(=O)c1ccc2c(c1)OCCO2)c1ccc(S(N)(=O)=O)cc1 (stereo not given) | 20 | 0% | 8% | -2 | 11% | /
Cc1ccc2[nH]c(C(=O)O)c(NC(=O)CN3CCN(c4cccc(C)c4C)CC3)c2c1 | -7 | -1% | 0% | -8 | 4.7µM* | -6%
Cc1ccc(C(=O)NNC(=O)Cc2ccccc2)cc1 | 75 | 4% | / | 28* | 41% | 1%
COc1ccc(-c2noc(N3CCC(C(=O)NCc4ccc(Cl)cc4)CC3)n2)cc1 | 1 | -5% | 31% | 0 | -2% | -1%
COc1ccc(NC(=S)Nc2ccccc2C(F)(F)F)cc1 | 9 | 8% | 29% | 11 | 31% | 10%
O=C(NNc1c(F)c(F)cc(F)c1F)c1ccc(Cl)nc1 | 20 | 11% | -6% | 5 | 41% | -9%
COc1ccc(C(=O)Oc2cc(C)c(CN3CCOCC3)cc2C)cc1OC | -7 | 0% | ? | 1 | 18% | -17%
C=C1C2(C(=O)Nc3nccs3)CCC(C2)C1(C)C (stereo not given) | -7 | ? | 1.2µM* | 10 | / | -3%
CCOc1ccc(NC(=O)c2cn(-c3ccc(OCC)cc3)c(=O)c3cc(OC)c(OC)cc23)cc1 | 1 | -6% | ? | 2 | 3.3µM* | 27%
COC(=O)c1ccc(CNC(=O)CSC2=NCCS2)cc1 | 22 | -2% | 5% | 11 | 31% | /
CCCC(C(=O)NC(C)(C)C)N(C(=O)c1snc(C(N)=O)c1N)c1ccc2c(c1)OCCO2 (stereo not given) | 114* | 0% | 45% | 56* | ? | /
CCC(C)c1ccccc1N1CC(C(=O)NCCC2=CCCCC2)CC1=O (stereo not given) | / | 0% | ? | / | 15µM* | /
COc1ccccc1NS(=O)(=O)c1cccc(C(=O)N/N=C/c2cn(-c3ccccc3)nc2-c2ccccc2)c1 | 7 | 14% | 2.1µM* | 8 | 2.9µM* | ?
CCOC(=O)/C=C/C(=O)OCC(=O)Nc1ccc([N+](=O)[O-])cc1 | 31 | -4% | 34% | 17* | -15% | -105%
CCNC(=O)O/N=C(\C)c1sc(-c2ccccc2)nc1C | 61* | -2% | 17% | 39* | ? | 0%
CCOC(=O)N1CCc2[nH]c3ccc(C)cc3c2C1 | -4 | 1% | 10% | 6 | -17% | 12%
COc1ccc(NS(=O)(=O)c2ccc(-c3n[nH]c(=S)n3Cc3ccccc3)cc2)cc1 | 7 | -2% | ? | 0 | 4% | 12%
Cc1ccc(C(=O)NCC(=O)OCCOc2ccccc2Cl)cc1 | / | 0% | 66% | / | 100% | /
O=C(CSC1=NCCS1)c1ccc(Cl)cc1 | 17 | -23% | 10µM* | -1 | ? | /
